Data: the supplement of paper PMC12350171
Counter-ions that a name gives are not always drawn. Unmarked numbers belong to inactive results.

Key:
Settings in all cases: 20 µM
[1] = test system: Salmonella enterica typhimurium; test: growth AUC normalised to DMSO control (fraction of control); higher = less growth inhibition, active = hit call of the paper
Summary of the method: (§1)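 Hemin and NAD were added to the medium for Haemophilus parainfluenzae. All pathogens, after two anaerobic passages, were inoculated at a starting OD578 of 0.01 into pre-reduced mGAM plates with 20 μM compound and 1% DMSO under breathable seals, and OD578 was read hourly for 24 h in three biological replicates. AUC of each growth curve was obtained with the trapezoidal rule up to the exponential-to-stationary transition and normalised to DMSO controls from the same plate.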

Shigella flexneri = test: as above
Summary of the method: as §1

Vibrio cholerae = test: as above
Summary of the method: as §1

[2] = test system: Yersinia pseudotuberculosis; test: as above
Summary of the method: as §1

P. vulgatus RND KO = test: growth AUC normalised to DMSO control (median) (fraction of control); higher = less growth inhibition, active = hit call of the paper
Summary of the method: (§2)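 After two overnight anaerobic passages, strains were inoculated at OD578 0.01 into mGAM in 96-well plates containing approved-drug library compounds at 20 μM and 1% DMSO. Growth was followed by reading OD578 hourly for 24 h within an anaerobic incubator. Area under the curve, taken by the trapezoidal rule up to the start of stationary phase, was normalised to same-plate vehicle wells, and the median of three biological replicates is listed.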

P. vulgatus WT = test: as above
Summary of the method: as §2

[3] = test system: S. enterica typhimurium WT; test: as above
Summary of the method: as §2

[4] = test system: S. enterica typhimurium tolC KO; test: as above
Summary of the method: as §2
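Wherever growth AUC normalised to DMSO control (median) is given: active when median AUC fell below 0.1.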

Structure (SMILES) | growth AUC normalised to DMSO control [1] | growth AUC normalised to DMSO control (Shigella flexneri) | growth AUC normalised to DMSO control (Vibrio cholerae) | growth AUC normalised to DMSO control [2] | growth AUC normalised to DMSO control (P. vulgatus RND KO) | growth AUC normalised to DMSO control (P. vulgatus WT) | growth AUC normalised to DMSO control [3] | growth AUC normalised to DMSO control [4]
CC1=C(/C=C/C(C)=C/C=C/C(C)=C\C(=O)O)C(C)(C)CCC1 [Isotretinoin] | 0.994 | 0.992 | 1 | 1 | 1.01 | 0.989 | 0.999 | 1
CC(C)(C(=O)c1cccnc1)c1cccnc1 [Metyrapone] | 0.996 | 0.992 | 0.965 | 0.989 | 0.996 | 0.981 | 1 | 0.996
COc1ccc2c(c1)c(CC(=O)OCC(=O)O)c(C)n2C(=O)c1ccc(Cl)cc1 [Acemetacin] | 0.979 | 0.965 | 0.985 | 0.985 | 0.855 | 0.866 | 0.993 | 0.969
Clc1ccc(C(c2ccccc2Cl)C(Cl)Cl)cc1 (configuration not stated) [Mitotane] | 1 | 0.999 | 1.07 | 1.02 | 0.97 | 0.94 | 1 | 0.957
CO[C@@]1(NC(=O)Cc2cccs2)C(=O)N2C(C(=O)O)=C(COC(N)=O)CS[C@@H]21 [Cefoxitin sodium salt] | 0.00626 (active) | 0.0351 (active) | 0.307 (active) | 0.0451 (active) | 0.018 (active) | 0.0178 (active) | 0.00954 (active) | 0.0113 (active)
NS(=O)(=O)c1cc2c(cc1Cl)NC(CC1CCCC1)NS2(=O)=O (configuration not stated) [Cyclopenthiazide] | 1 | 0.972 | 0.98 | 0.971 | 0.978 | 0.993 | 1 | 0.991
O=C(NCCO[N+](=O)[O-])c1cccnc1 [Nicorandil] | 0.995 | 0.99 | 0.991 | 0.999 | 0.986 | 0.996 | 1.01 | 1.01
CCCCc1oc2ccccc2c1C(=O)c1cc(I)c(OCCN(CC)CC)c(I)c1 [Amiodarone hydrochloride] | 0.999 | 1.04 | 1 | 1.02 | 1.02 | 1.06 | 1.04 | 1.02
O=C(O)CCC(=O)Nc1ccc(S(=O)(=O)Nc2nccs2)cc1 [Succinylsulfathiazole] | 1 | 0.997 | 0.999 | 1 | 1 | 1.05 | 1 | 0.994
CC(=O)OC(C)C[N+](C)(C)C (configuration not stated) [Methacholine chloride] | 0.992 | 0.939 | 0.99 | 0.983 | 0.991 | 1 | 0.991 | 1
CN1CCCN=C1/C=C/c1cccs1 [Pyrantel tartrate] | 0.999 | 0.995 | 1.01 | 1.01 | 1.01 | 0.982 | 1.01 | 1
C[C@H]1C[C@H]2[C@@H]3CCC4=CC(=O)C=C[C@]4(C)[C@@]3(F)[C@@H](O)C[C@]2(C)[C@@]1(O)C(=O)CO [Betamethasone] | 0.985 | 0.957 | 0.979 | 0.988 | 0.986 | 0.98 | 1 | 0.991
CN(C(=O)C(Cl)Cl)c1ccc(OC(=O)c2ccco2)cc1 [Diloxanide furoate] | 0.998 | 0.959 | 0.97 | 0.978 | 0.988 | 0.996 | 0.995 | 0.966
CC(=O)O[C@]1(C(C)=O)CC[C@H]2[C@@H]3C=C(C)C4=CC(=O)CC[C@]4(C)[C@H]3CC[C@@]21C [Megestrol acetate] | 1.02 | 1.12 | 1.1 | 1.05 | 0.992 | 0.999 | 1.01 | 0.931
COc1ccc(-c2cc(=S)ss2)cc1 [Anethole-trithione] | 1.02 | 1.05 | 0.91 | 1.19 | 1.02 | 1.04 | 0.985 | 0.91
C[C@@H]1CCC[C@H](C)N1NC(=O)c1ccc(Cl)c(S(N)(=O)=O)c1 [Clopamide] | 0.976 | 0.97 | 0.982 | 0.992 | 1 | 0.981 | 1.01 | 0.988
CN[C@@H]1[C@H](O)[C@H](NC)[C@H]2O[C@@]3(O)C(=O)C[C@@H](C)O[C@H]3O[C@@H]2[C@H]1O [Spectinomycin dihydrochloride] | 0.896 (active) | 1.01 | 1.02 | 0.933 (active) | 1.01 | 1 | 0.961 | 0.871
O=c1[nH]cc(F)c(=O)[nH]1 [5-fluorouracil] | 0.842 (active) | 0.745 (active) | 0.942 | 0.927 | 0.0695 (active) | 0.0782 (active) | 0.809 | 0.806
CN(C)CCC=C1c2ccccc2C=Cc2ccccc21 [Cyclobenzaprine hydrochloride] | 0.98 | 0.955 | 0.866 (active) | 0.998 | 0.933 | 0.936 | 1 | 0.853
CCCNCC(O)COc1ccccc1C(=O)CCc1ccccc1 (configuration not stated) [Propafenone hydrochloride] | 1 | 0.994 | 0.979 | 0.99 | 1.03 | 1.05 | 0.988 | 0.948
NC(=O)c1cnccn1 [Pyrazinamide] | 0.99 | 0.92 | 0.993 | 0.99 | 0.992 | 0.993 | 0.999 | 0.999
Nc1nc(N)nc(-c2cc(Cl)ccc2Cl)n1 [Irsogladine maleate] | 0.998 | 1 | 0.999 | 0.995 | 0.959 | 0.977 | 0.999 | 1
CCC(=O)OCC(=O)[C@@]1(OC(=O)CC)[C@H](C)C[C@H]2[C@H]3[C@H]([C@@H](O)C[C@@]21C)[C@@]1(C)C=CC(=O)C=C1C[C@H]3Cl [Alclometasone dipropionate] | 1 | 0.974 | 0.999 | 1.01 | 1.03 | 1.04 | 1 | 1
O=C(O)Cc1cc(I)c(Oc2ccc(O)c(I)c2)c(I)c1 [Tiratricol] | 0.971 | 0.949 | 0.919 | 0.984 | 0.817 | 0.824 | 1.01 | 0.993
CC(=O)[C@@]1(O)CC[C@H]2[C@@H]3C[C@H](C)C4=CC(=O)C=C[C@]4(C)[C@@]3(F)[C@@H](O)C[C@@]21C [Fluorometholone] | 1.01 | 1.03 | 1.05 | 1 | 1 | 1.01 | 1 | 0.987
O=P(O)(O)C(Cl)(Cl)P(=O)(O)O [Clodronate disodium] | 0.986 | 0.993 | 0.964 | 0.991 | 1 | 1.01 | 0.997 | 0.986
N=C(N)NCc1cccc(I)c1 [Iobenguane sulfate] | 1.03 | 1.03 | 1.06 | 1.01 | 1.09 | 1.1 | 1.01 | 1
CCCOc1ccc(C(=O)OCCN(CC)CC)cc1N [Proparacaine hydrochloride] | 1 | 1.02 | 1.08 | 1 | 1.03 | 1.05 | 1.01 | 1.01
Clc1ccc(COC(Cn2ccnc2)c2ccc(Cl)cc2Cl)c(Cl)c1 (configuration not stated) [Miconazole] | 0.997 | 1.01 | 0.995 | 1.03 | 0.938 | 0.927 | 0.993 | 0.98
